Consider ten compounds from PubChem BioAssay (NCI).

About 79,000 compounds went through this panel and 15% of them were active in at least one assay; those are over-represented in the sample as a whole. Unmarked numbers belong to inactive results. Activity calls are given as the source filed them. Cut-off read from the data, not from the text of the source: active = growth inhibition above about 70%; inactive = the rest.

A short description of assay [1]: NCI Yeast Anticancer Drug Screen. Data for the rad50 strain (AID 155).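 Note: 0% = growth of vehicle-only cultures of the same strain.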 The note with it: S. cerevisiae rad50 strain growth inhibition, stronger effect = higher value. An outline of the steps:
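Yeast carrying a defined DNA repair defect were exposed to test compounds, and growth was compared with vehicle-treated controls to give percent inhibition.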

Assay [2] is described as follows: NCI Yeast Anticancer Drug Screen. Data for the mec2-1 strain (AID 157). The note with it: S. cerevisiae mec2-1 strain, stronger effect = higher value. An outline of the steps: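 Test agents were screened against the mec2-1 yeast strain, with defined DNA repair or cell cycle alteration. Growth was scored as inhibition against vehicle-only controls.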
Assay [3] can be described thus: NCI Yeast Anticancer Drug Screen. Data for the sgs1 mgt1 strain (AID 161).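 Note: 0% = growth of cultures given vehicle only.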 The following applies: S. cerevisiae sgs1 mgt1 strain, stronger effect = higher value. An outline of the steps: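 Mutant yeast exposed to compound; growth scored against vehicle-only wells.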
The nature of assay [4]: NCI Yeast Anticancer Drug Screen. Data for the cln2 rad14 strain (AID 165).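 Note: 0% = growth equal to vehicle treated cultures.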 The following applies: S. cerevisiae cln2 rad14 strain, stronger effect = higher value. An outline of the steps: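 Growth of compound-exposed yeast (cln2 rad14 genotype) measured and expressed as inhibition relative to vehicle.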
Assay [5] in a line: NCI Yeast Anticancer Drug Screen. Data for the bub3 strain (AID 167). The note with it: S. cerevisiae bub3 mutant strain, stronger effect = higher value. An outline of the steps:
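Compounds were applied to a genetically altered yeast strain carrying a cell-cycle control defect. Growth inhibition was scored against vehicle-treated controls.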

Assay [6] is described as follows: NCI Yeast Anticancer Drug Screen. Data for the mlh1 rad18 strain (AID 175). The following applies: S. cerevisiae mlh1 rad18 strain growth inhibition, stronger effect = higher value. An outline of the steps:
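In this whole-cell yeast screen, a strain with altered DNA damage repair is challenged with compound, and its growth is measured against matched vehicle-treated controls.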

The mark [7] stands for this setting: at 5.0 µM (retest, dose inferred, filed as 0.5).
The mark [8] stands for this setting: at 50.0 µM (retest, dose inferred, filed as 5.0).

As for `COc1ccccc1C(Cc1ccc(N2C(N)=NC(N)=NC2(C)C)cc1)C(=O)Nc1ccc(S(=O)(=O)F)cc1` (stereo not given), the growth inhibition in assay [1] (setting [7]) is 3%; in assay [1] (setting [8]), 15%; in assay [1] (at 50.0 µM), 90.1% (active); in assay [2] (setting [7]), 12%; in assay [2] (setting [8]), 2%; in assay [2] (at 50.0 µM), 95% (active). Moreover, the growth inhibition in assay [3] (setting [7]) is 1%; in assay [3] (setting [8]), 22%; in assay [3] (at 50.0 µM) it was 99.2% (active); in assay [4] (setting [7]) it was -2%; in assay [4] (setting [8]) it was -5%; in assay [4] (at 50.0 µM), 55.4%. The growth inhibition in assay [5] (setting [7]) was -3%; in assay [5] (setting [8]), -4%; in assay [5] (at 50.0 µM), 98.8% (active); in assay [6] (setting [7]) it was 2%; in assay [6] (setting [8]) it was 18%; in assay [6] (at 50.0 µM), 99% (active).

On to `CCOP(=O)(OCC)C(O)c1ccccc1Cl` (stereo not given), for which the growth inhibition in assay [1] (setting [7]) is 7%; in assay [1] (setting [8]) it was 4%; in assay [1] (at 50.0 µM), 38.4%; in assay [2] (setting [7]) it was 7%; in assay [2] (setting [8]), 4%; in assay [2] (at 50.0 µM) it was -4.1%. For the same compound, the growth inhibition in assay [3] (setting [7]) is 3%; in assay [3] (setting [8]), 17%; in assay [3] (at 50.0 µM) it was 9.15%; in assay [4] (setting [7]), -5%; in assay [4] (setting [8]), 1%; in assay [4] (at 50.0 µM) it was 35.5%. The growth inhibition in assay [5] (setting [7]) is -5%; in assay [5] (setting [8]) it was -6%; in assay [5] (at 50.0 µM), 17.2%; in assay [6] (setting [7]) it was 7%; in assay [6] (setting [8]) it was 22%; in assay [6] (at 50.0 µM), 2.9%.

Take `O=[n+]1c2ccccc2n([O-])c2ccccc21.[Cl][Cu][Cl]`: the growth inhibition in assay [1] (setting [7]) is 90% (active); in assay [1] (setting [8]), 98% (active); in assay [1] (at 50.0 µM), 99.1% (active); in assay [2] (setting [7]), 20%; in assay [2] (setting [8]), 99% (active); in assay [2] (at 50.0 µM), 99% (active). Besides, the growth inhibition in assay [3] (setting [7]) was 36%; in assay [3] (setting [8]), 98% (active); in assay [3] (at 50.0 µM), 99.2% (active); in assay [4] (setting [7]), 7%; in assay [4] (setting [8]), 97% (active); in assay [4] (at 50.0 µM) it was 97.6% (active). Besides, the growth inhibition in assay [5] (setting [7]) is -3%; in assay [5] (setting [8]), 98% (active); in assay [5] (at 50.0 µM) it was 97.7% (active); in assay [6] (setting [7]), 57%; in assay [6] (setting [8]) it was 98% (active); in assay [6] (at 50.0 µM), 99% (active).

With `C1OCC2[CH2][Hg][S][Hg][CH2]C1O2`, the growth inhibition in assay [1] (setting [7]) is 29%; in assay [1] (setting [8]) it was 95% (active); in assay [1] (at 50.0 µM), 92.8% (active); in assay [2] (setting [7]) it was 34%; in assay [2] (setting [8]), 97% (active); in assay [2] (at 50.0 µM), 94.8% (active). The growth inhibition in assay [3] (setting [7]) is 67%; in assay [3] (setting [8]) it was 98% (active); in assay [3] (at 50.0 µM), 95.5% (active); in assay [4] (setting [7]) it was 19%; in assay [4] (setting [8]), 95% (active); in assay [4] (at 50.0 µM) it was 92.6% (active). Also, the growth inhibition was 20% in assay [5] (setting [7]); 96% (active) in assay [5] (setting [8]); 95.2% (active) in assay [5] (at 50.0 µM); 36% in assay [6] (setting [7]); 94% (active) in assay [6] (setting [8]); 91.3% (active) in assay [6] (at 50.0 µM).

As to `N#CC1CC[CH-]CC1.[Cl-].[Cl-].[Cl-].[Cl-].[Cl-].[Sb+5].c1ccncc1`, the growth inhibition is -1% in assay [1] (setting [7]); 98% (active) in assay [1] (setting [8]); 99.1% (active) in assay [1] (at 50.0 µM); 3% in assay [2] (setting [7]); 100% (active) in assay [2] (setting [8]); 96.3% (active) in assay [2] (at 50.0 µM). Also, the growth inhibition was 5% in assay [3] (setting [7]); 99% (active) in assay [3] (setting [8]); 99.3% (active) in assay [3] (at 50.0 µM); 11% in assay [4] (setting [7]); 99% (active) in assay [4] (setting [8]); 99.3% (active) in assay [4] (at 50.0 µM). The growth inhibition in assay [5] (setting [7]) was -1%; in assay [5] (setting [8]), 99% (active); in assay [5] (at 50.0 µM), 90.5% (active); in assay [6] (setting [7]), 3%; in assay [6] (setting [8]) it was 99% (active); in assay [6] (at 50.0 µM) it was 98.5% (active).

Take `O=C(Oc1ccc(S(=O)(=O)F)cc1F)c1ccccc1Cl`: the growth inhibition in assay [1] (setting [7]) is 5%; in assay [1] (setting [8]), 99% (active); in assay [1] (at 50.0 µM) it was 99.2% (active); in assay [2] (setting [7]) it was 5%; in assay [2] (setting [8]) it was 99% (active); in assay [2] (at 50.0 µM), 99.5% (active). Moreover, the growth inhibition in assay [3] (setting [7]) is -2%; in assay [3] (setting [8]) it was 99% (active); in assay [3] (at 50.0 µM), 99.3% (active); in assay [4] (setting [7]), -10%; in assay [4] (setting [8]) it was 99% (active); in assay [4] (at 50.0 µM) it was 99% (active). Moreover, the growth inhibition is 6% in assay [5] (setting [7]); 99% (active) in assay [5] (setting [8]); 99.4% (active) in assay [5] (at 50.0 µM); 21% in assay [6] (setting [7]); 99% (active) in assay [6] (setting [8]); 98.7% (active) in assay [6] (at 50.0 µM).

Turning to `CN(C)C(=S)[S][Hg][c]1ccccc1`, the growth inhibition in assay [1] (setting [7]) was 64%; in assay [1] (setting [8]), 87% (active); in assay [1] (at 50.0 µM), 91.3% (active); in assay [2] (setting [7]), 69%; in assay [2] (setting [8]) it was 75% (active); in assay [2] (at 50.0 µM) it was 93.4% (active). The growth inhibition is 101% (active) in assay [3] (setting [7]); 99% (active) in assay [3] (setting [8]); 93.7% (active) in assay [3] (at 50.0 µM); 54% in assay [4] (setting [7]); 99% (active) in assay [4] (setting [8]); 92.8% (active) in assay [4] (at 50.0 µM). The growth inhibition in assay [5] (setting [7]) was 101% (active); in assay [5] (setting [8]), 100% (active); in assay [5] (at 50.0 µM), 92.1% (active); in assay [6] (setting [7]), 52%; in assay [6] (setting [8]), 70% (active); in assay [6] (at 50.0 µM), 91.5% (active).

Turning to `O=C(CBr)OC1CCCCC1`, the growth inhibition in assay [1] (setting [7]) was 73% (active); in assay [1] (setting [8]) it was 97% (active); in assay [1] (at 50.0 µM) it was 91% (active); in assay [2] (setting [7]), 41%; in assay [2] (setting [8]), 98% (active); in assay [2] (at 50.0 µM) it was 69.4%. Also, the growth inhibition in assay [3] (setting [7]) was 55%; in assay [3] (setting [8]) it was 98% (active); in assay [3] (at 50.0 µM) it was 87.4% (active); in assay [4] (setting [7]), 24%; in assay [4] (setting [8]), 80% (active); in assay [4] (at 50.0 µM) it was 10.9%. Further, the growth inhibition was 60% in assay [5] (setting [7]); 97% (active) in assay [5] (setting [8]); 75.8% (active) in assay [5] (at 50.0 µM); 69% in assay [6] (setting [7]); 98% (active) in assay [6] (setting [8]); 90.4% (active) in assay [6] (at 50.0 µM).

On to `CC12C(=O)C=CCC1=CCC1C2CCC2(O)C(=O)OC3(C)C4CC5(C)C(COC16OC23C5C6=O)C(=O)O4` (stereo not given), for which the growth inhibition was 11% in assay [1] (setting [7]); 51% in assay [1] (setting [8]); 78.8% (active) in assay [1] (at 50.0 µM); 24% in assay [2] (setting [7]); 35% in assay [2] (setting [8]); 55.7% in assay [2] (at 50.0 µM). Moreover, the growth inhibition was 19% in assay [3] (setting [7]); 31% in assay [3] (setting [8]); 54.4% in assay [3] (at 50.0 µM); 3% in assay [4] (setting [7]); 18% in assay [4] (setting [8]); 30.4% in assay [4] (at 50.0 µM). Further, the growth inhibition in assay [5] (setting [7]) was 14%; in assay [5] (setting [8]) it was 56%; in assay [5] (at 50.0 µM), 69.6%; in assay [6] (setting [7]), 32%; in assay [6] (setting [8]), 64%; in assay [6] (at 50.0 µM), 62.5%.

In the case of `N#CS.[Ag]`, the growth inhibition was 11% in assay [1] (setting [7]); 97% (active) in assay [1] (setting [8]); 60.8% in assay [1] (at 50.0 µM); 10% in assay [2] (setting [7]); 98% (active) in assay [2] (setting [8]); 91.7% (active) in assay [2] (at 50.0 µM). In addition, the growth inhibition in assay [3] (setting [7]) was 15%; in assay [3] (setting [8]), 98% (active); in assay [3] (at 50.0 µM), 75.2% (active); in assay [4] (setting [7]), 27%; in assay [4] (setting [8]) it was 98% (active); in assay [4] (at 50.0 µM), 32.7%. The growth inhibition in assay [5] (setting [7]) is 25%; in assay [5] (setting [8]) it was 98% (active); in assay [5] (at 50.0 µM), 89.5% (active); in assay [6] (setting [7]) it was -1%; in assay [6] (setting [8]) it was 97% (active); in assay [6] (at 50.0 µM), 89% (active).
